From PubChem BioAssay (Tox21)
Inconclusive results are not listed. Values without a mark were called inactive. Activity calls are given as the source filed them. Calls come from the whole dose curve; as a rule, active = well fitted curve in the direction sought with a large enough effect in the repeat runs; inconclusive = weak or mixed curves; inactive = no such curve, though single readings can be large; an effect the other way counts as inactive or inconclusive.

Assay: qHTS assay to identify small molecule antagonists of the retinoic acid receptor (RAR) signaling pathway (AID 1159552; note: nearly all actives have a fitted effect of over 50% in size)
Conditions: C3RL4 RARE luciferase reporter, retinol-stimulated, 6 h; series mostly up to 92.4 µM; activity, negative = inhibition: at the top concentration
Method in brief: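 Antagonism of retinol-induced RARE reporter activity was measured in C3RL4 cells. Exposure to compounds and 1 uM final retinol lasted 6 hr at 37 C, with luminescence as endpoint.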
% is set by controls: 0 for no effect and ±100 for the full control effect; potency is the fitted concentration of half-maximal effect.

Row | Compound | activity, negative = inhibition | Potency
1 | CCOC(=N)CC(=O)OCC | -8.57% | 
2 | CCOC(=O)C(C)Oc1ccc(Oc2nc3ccc(Cl)cc3o2)cc1 (stereo unspecified) | 69.9% | 
3 | CC(C)(CCl)c1ccccc1 | 64.2% | 
4 | N#C/C(=C1\SCC(c2ccccc2Cl)S1)n1ccnc1 (stereo unspecified) | 11.4% [at 42.5 µM] | 
5 | CCCOc1ccc(S(=O)(=O)N2CCN(CC)CC2)cc1-c1nc2c(CC)n(Cc3ccccn3)nc2c(=O)[nH]1 | -3.25% | 
6 | CCCCN(CCCC)C(=S)SSC(=S)N(CCCC)CCCC | -16.9% | 
7 | Nc1ccc(S(=O)(=O)O)cc1 | -6.01% | 
8 | CC(C)c1nnc2ccc(-c3ocnc3-c3cc(F)ccc3F)cn12 |  | 27.3 µM (active)
9 | Cc1nccn1-c1ccc(Sc2cccc(C3(C(N)=O)CCOCC3)c2)cc1 |  | 9.69 µM (active)
10 | Cc1cc(O)c2c(O)c3c(O)cccc3cc2c1 | -3.92% [at 42.5 µM] | 
11 | O=C(O)Cc1ccc(-c2ccccc2)cc1 | 4.93% [at 42.5 µM] | 
12 | NCC1CCCC(CN)C1 (stereo unspecified) | -6.33% | 
13 | O=C(c1ccc(O)cc1)c1ccc(Cl)cc1 | 28.1% | 
14 | O=C(O)c1ccccc1NCCc1ccccc1 | 107% [at 42.5 µM] | 
15 | CCCCC(CC)C(=O)OCCOCCOCCOCCOC(=O)C(CC)CCCC (stereo unspecified) | -8.69% | 
16 | CCOC(=O)c1ccccc1OC | -3.04% | 
17 | CCCCCCCCCCOS(=O)(=O)O | 39.5% | 
18 | Cc1ccc(/C=N/n2c(-c3ccccc3)csc2=S)cc1 | -10.5% [at 42.5 µM] | 
19 | CC(C)=CC=O | -0.723% | 
20 | CCOC(=O)[C@@H](C)Oc1ccc(Oc2nc3ccc(Cl)cc3o2)cc1 | 73.5% | 
21 | CCCCCCCCCCCC[N+](C)(C)CCCS(=O)(=O)[O-] | -3.88% | 
22 | CO[C@@]12[C@H](COC(N)=O)C3=C(C(=O)C(C)=C(N)C3=O)N1C[C@@H]1N[C@@H]12 |  | 10.6 µM (active)
23 | ON(Cc1ccccc1)Cc1ccccc1 | 64% | 
24 | O=C(NCCCN1CCOCC1)c1ccc(Cl)cc1 | 52.5% [at 42.5 µM] | 
25 | CC(C)CCCCCOC(=O)CCCCC(=O)OCCCCCC(C)C | 22% | 
26 | CNC(=O)N(c1ccccc1)c1ccccc1 | 2.17% | 
27 | O=C(OCCOCCO)c1ccccc1Nc1cccc(C(F)(F)F)c1 | -9.27% [at 42.5 µM] | 
28 | CCCCCCOC(=O)C(C)C | -9.79% | 
29 | NC(=O)N(O)[C@@H]1C=C[C@H](Oc2cccc(Oc3ccc(F)cc3)c2)C1 | -4.71% | 

Assay: qHTS assay to identify small molecule agonists of the retinoic acid receptor (RAR) signaling pathway (AID 1159553)
Conditions: C3RL4 RARE luciferase reporter, agonist, 6 h; series mostly up to 73.3 µM; activation: at the top concentration
Method in brief: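 Reporter readout comes from luciferase under RARE control in C3RL4 cells; compound exposure lasts 6 hr at 37 C in 5% CO2, and luminescence is recorded following a 30 min room-temperature incubation with reagent.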

Row | Compound | activation | Potency
30 | CCOC(=N)CC(=O)OCC | -2.62% | 
31 | Nc1ccc(Cl)cc1[N+](=O)[O-] | 5.24% | 
32 | N#C/C(=C1\SCC(c2ccccc2Cl)S1)n1ccnc1 (stereo unspecified) | 2.44% | 
33 | CCCOc1ccc(S(=O)(=O)N2CCN(CC)CC2)cc1-c1nc2c(CC)n(Cc3ccccn3)nc2c(=O)[nH]1 | -5.29% | 
34 | CCCCN(CCCC)C(=S)SSC(=S)N(CCCC)CCCC |  | 1.52 µM (active)
35 | Nc1ccc(S(=O)(=O)O)cc1 | 1.95% [at 94.8 µM] | 
36 | CC(C)c1nnc2ccc(-c3ocnc3-c3cc(F)ccc3F)cn12 | -8.06% | 
37 | Cc1cc(O)c2c(O)c3c(O)cccc3cc2c1 | -1.13% | 
38 | CC(=O)Oc1ccc2c(c1)CC[C@@H]1[C@@H]2CC[C@]2(C)[C@@H](O)CC[C@@H]12 | -1.59% | 
39 | N#C/C(=C1/SC[C@@H](c2ccc(Cl)cc2Cl)S1)n1ccnc1 | -2.51% | 
40 | O=C(O)Cc1ccc(-c2ccccc2)cc1 | 1.25% | 
41 | NCC1CCCC(CN)C1 (stereo unspecified) | -5.56% | 
42 | O=C(O)c1ccccc1NCCc1ccccc1 |  | 23.7 µM (active)
43 | COCCOC(=O)C1=C(C)NC(C)=C(C(=O)OC/C=C/c2ccccc2)C1c1cccc([N+](=O)[O-])c1 (stereo unspecified) | -14.6% | 
44 | CCCCC(CC)C(=O)OCCOCCOCCOCCOC(=O)C(CC)CCCC (stereo unspecified) | -1.28% | 
45 | CCOC(=O)c1ccccc1OC | 0.214% | 
46 | CCCCCCCCCCOS(=O)(=O)O | -1.03% | 
47 | Cc1ccc(/C=N/n2c(-c3ccccc3)csc2=S)cc1 | -4.58% | 
48 | CC(C)=CC=O | -0.73% [at 94.8 µM] | 
49 | CCCCCCCCCCCC[N+](C)(C)CCCS(=O)(=O)[O-] | -1.55% [at 94.8 µM] | 
50 | ON(Cc1ccccc1)Cc1ccccc1 | 2.18% | 
51 | CC(C)CCCCCOC(=O)CCCCC(=O)OCCCCCC(C)C | 1.12% | 
52 | CNC(=O)N(c1ccccc1)c1ccccc1 | -0.528% [at 94.8 µM] | 
53 | O=C(OCCOCCO)c1ccccc1Nc1cccc(C(F)(F)F)c1 | -5.54% | 
54 | CCC(Cc1ccccc1)(C(=O)c1ccc(N2CCOCC2)cc1)N(C)C (stereo unspecified) | -2.64% | 
55 | CCCCCCOC(=O)C(C)C | 2.18% | 
56 | CC(=O)OCC(=O)[C@H]1CC[C@H]2[C@@H]3CCC4=CC(=O)CC[C@]4(C)[C@H]3CC[C@]12C | -6.88% | 
57 | NC(=O)N(O)[C@@H]1C=C[C@H](Oc2cccc(Oc3ccc(F)cc3)c2)C1 |  | 61.1 µM (active)

Assay: qHTS assay to identify small molecule antagonists of the estrogen related receptor (ERR) signaling pathway from Tox21 library - cell viability counter screen (AID 1224834); note: nearly all actives have a fitted effect of over 30% in size
Conditions: ERR reporter cells viability, CellTiter-Fluor, 17.5 h; series mostly up to 92.4 µM; viability change, negative = cytotoxic: at the top concentration
Method in brief: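 After 17.5 h of compound exposure at 37 C, ERR cells are incubated with CellTiter-Fluor for 30 min and fluorescence intensity serves as the viability measure.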

Row | Compound | viability change, negative = cytotoxic | Potency
58 | CCOC(=N)CC(=O)OCC | 0.847% | 
59 | CCOC(=O)C(C)Oc1ccc(Oc2nc3ccc(Cl)cc3o2)cc1 (stereo unspecified) | 0.25% | 
60 | CC(C)(CCl)c1ccccc1 | 3.52% | 
61 | N#C/C(=C1\SCC(c2ccccc2Cl)S1)n1ccnc1 (stereo unspecified) | -0.278% [at 42.5 µM] | 
62 | CCCOc1ccc(S(=O)(=O)N2CCN(CC)CC2)cc1-c1nc2c(CC)n(Cc3ccccn3)nc2c(=O)[nH]1 | -11.4% | 
63 | Nc1ccc(S(=O)(=O)O)cc1 | -0.925% | 
64 | CC(C)c1nnc2ccc(-c3ocnc3-c3cc(F)ccc3F)cn12 | -5.33% | 
65 | CO/N=C1\CN(c2nc3c(cc2F)c(=O)c(C(=O)O)cn3C2CC2)CC1CN (stereo unspecified) | -1.8% [at 42.5 µM] | 
66 | C=CC(=O)NCOCC(C)C | 5.44% | 
67 | O=C(O)Cc1ccc(-c2ccccc2)cc1 | 2.5% [at 42.5 µM] | 
68 | NCC1CCCC(CN)C1 (stereo unspecified) | -0.979% | 
69 | C=C(C)C(=O)OCCOC(=O)CC(C)=O | 0.457% | 
70 | O=C(O)c1ccccc1NCCc1ccccc1 | 0.456% [at 42.5 µM] | 
71 | CCCCC(CC)C(=O)OCCOCCOCCOCCOC(=O)C(CC)CCCC (stereo unspecified) | -5.48% | 
72 | CCOC(=O)c1ccccc1OC | 3.41% | 
73 | CCCCCCCCCCOS(=O)(=O)O | -0.124% | 
74 | C1COCO1 | 2.03% | 
75 | Cc1ccc(/C=N/n2c(-c3ccccc3)csc2=S)cc1 | -11.5% [at 42.5 µM] | 
76 | Cc1ccc(Nc2nccc(N(C)c3ccc4c(C)n(C)nc4c3)n2)cc1S(N)(=O)=O |  | 29.8 µM (active)
77 | CC(C)=CC=O | 0.685% | 
78 | CCOC(=O)[C@@H](C)Oc1ccc(Oc2nc3ccc(Cl)cc3o2)cc1 | -0.905% | 
79 | CCCCCCCCCCCC[N+](C)(C)CCCS(=O)(=O)[O-] | -8.65% | 
80 | ON(Cc1ccccc1)Cc1ccccc1 | -0.0676% | 
81 | O=C(NCCCN1CCOCC1)c1ccc(Cl)cc1 | 4.58% [at 42.5 µM] | 
82 | CC(C)CCCCCOC(=O)CCCCC(=O)OCCCCCC(C)C | -4.1% | 
83 | CNC(=O)N(c1ccccc1)c1ccccc1 | 1.07% | 
84 | CCCCCCOC(=O)C(C)C | 0.478% | 
85 | CC(=O)OCC(=O)[C@H]1CC[C@H]2[C@@H]3CCC4=CC(=O)CC[C@]4(C)[C@H]3CC[C@]12C | 1.66% [at 42.5 µM] | 
86 | NC(=O)N(O)[C@@H]1C=C[C@H](Oc2cccc(Oc3ccc(F)cc3)c2)C1 | -17.4% | 
